PubChem BioAssay (NCATS)
Records with an inconclusive call do not appear. Activity calls are given as the source filed them. Unless noted, calls follow the shape of the dose curve; as a rule, active = well fitted curve in the direction sought with a large enough effect; inconclusive = small, poorly fitted or top-dose-only effect, or another doubt; inactive = no such curve, though single readings can be large; an effect the other way counts as inactive or inconclusive.

Tests used:
CAOV3 = experiment: Primary qHTS to identify gynecologic anti-cancer compounds using libraries of approved drugs and bioactive compounds (AID 1345084); conditions: Gynecologic cancer cell panel viability, ATPlite luminescence, 48 h; series mostly up to 57.5 µM; also: nearly all actives have a fitted effect of over 55% in size; also: potency is read from the fitted curve at half-maximal effect
How it was run: (§1)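 Cell viability after 48 h drug treatment, ATPlite luminescence readout; five doses.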

OV90 = experiment: as above; conditions: Gynecologic cancer cell panel viability, ATPlite luminescence, 48 h; series mostly up to 57.5 µM
How it was run: as §1

Tov112D = experiment: as above; conditions: Gynecologic cancer cell panel viability, ATPlite luminescence, 48 h; series mostly up to 57.5 µM
How it was run: as §1

HeLa = experiment: as above; conditions: Gynecologic cancer cell panel viability, ATPlite luminescence, 48 h; series mostly up to 57.5 µM
How it was run: as §1

JEG-3 = experiment: as above; conditions: Gynecologic cancer cell panel viability, ATPlite luminescence, 48 h; series mostly up to 57.5 µM
How it was run: as §1

CASKI = experiment: as above; conditions: Gynecologic cancer cell panel viability, ATPlite luminescence, 48 h; series mostly up to 57.5 µM
How it was run: as §1

PA-1 = experiment: as above; conditions: Gynecologic cancer cell panel viability, ATPlite luminescence, 48 h; series mostly up to 57.5 µM
How it was run: as §1

Tov-21-G = experiment: as above; conditions: Gynecologic cancer cell panel viability, ATPlite luminescence, 48 h; series mostly up to 57.5 µM
How it was run: as §1

Es-2 = experiment: as above; conditions: Gynecologic cancer cell panel viability, ATPlite luminescence, 48 h; series mostly up to 57.5 µM
How it was run: as §1

Hek293T = experiment: as above; conditions: Gynecologic cancer cell panel viability, ATPlite luminescence, 48 h, control line for the selectivity index; series mostly up to 57.5 µM
How it was run: as §1

[1] = qHTS assay to identify inhibitors of the type 1 interferon - major histocompatibility complex class I in skeletal muscle: Counter screen cell viability and HiBit confirmation (AID 1347412); conditions: iHSKM muscle cells + IFN-b, HiBiT or CellTiter-Glo, 24 h; for Potency: HiBiT; for activity change, negative = inhibition: Viability, at 45.9 µM (top of the series); also: potency is read from the fitted curve at half-maximal effect; as to activity change, negative = inhibition: % is scaled to controls: 0 for no effect and ±100 for the full control effect; as to all read-outs here: nearly all actives have a fitted effect of over 60% in size
How it was run: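 Luminescence read-out: Nano-Glo HiBiT lytic signal from C-terminally HiBiT-tagged HLA-B in CRISPR-edited human myoblasts, plus CellTiter Glo ATP as viability counter screen. IFN-beta 4.0 ng/ml; 24 hrs treatment at 37 C, 5% CO2.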

SKOV3 = experiment: Primary qHTS to identify gynecologic anti-cancer compounds using libraries of approved drugs and bioactive compounds (AID 1345084); conditions: Gynecologic cancer cell panel viability, ATPlite luminescence, 48 h; series mostly up to 57.5 µM; also: nearly all actives have a fitted effect of over 55% in size; also: potency is read from the fitted curve at half-maximal effect
How it was run: as §1

astro = experiment: Drug repurposing screens with cells derived from glioblastoma tumor samples (AID 1345199); conditions: viability, ATP luminescence, 48 h; series mostly up to 91.6 µM; also: % is scaled to controls: 0 for no effect and ±100 for the full control effect; nearly all actives have a fitted effect of over 40% in size
How it was run: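 Primary testing used CD133+ neurospheres from four GBM patients, seven concentrations, 48 h exposure and ATP-based viability; confirmation added three slower-growing patient lines.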

[2] = biological target: Nuclear receptor subfamily 1 group I member 2 (Rattus norvegicus) (UniProt Q9R1A7); experiment: qHTS assay for small molecule activators of the rat pregnane X receptor (rPXR) signaling pathway (AID 651751; call rule not given here; also: 0% is about no effect); conditions: rPXR reporter cells, luciferase (One-Glo), 24 h
Nuclear receptor subfamily 1 group I member 2 (Rattus norvegicus), sequence (Q9R1A7 whole entry, looked up): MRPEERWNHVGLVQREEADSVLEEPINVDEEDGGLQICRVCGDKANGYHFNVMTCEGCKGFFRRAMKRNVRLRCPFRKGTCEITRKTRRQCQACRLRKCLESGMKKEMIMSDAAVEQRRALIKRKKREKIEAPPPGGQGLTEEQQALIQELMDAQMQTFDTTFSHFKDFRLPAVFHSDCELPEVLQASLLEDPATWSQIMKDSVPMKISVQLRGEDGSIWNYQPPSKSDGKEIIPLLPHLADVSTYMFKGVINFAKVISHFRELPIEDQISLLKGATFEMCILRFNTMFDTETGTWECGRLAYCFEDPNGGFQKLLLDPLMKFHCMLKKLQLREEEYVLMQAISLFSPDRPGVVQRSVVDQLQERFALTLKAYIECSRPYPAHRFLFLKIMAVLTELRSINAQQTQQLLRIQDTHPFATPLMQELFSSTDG

[3] = qHTS assay for small molecule activators of the human pregnane X receptor (PXR) signaling pathway (AID 720659; call rule not given here; also: 0% is about no effect)

Cc1cccc(/C=N/Nc2cc(N3CCOCC3)n3nc(-c4ccncc4)cc3n2)c1
active: Potency (CAOV3) 8910 nM | Potency (OV90) 2000 nM | Potency (Tov112D) 3980 nM

C=C(C)C(=O)OC1CC2(C)OC(=CC2=O)C(=C)CC2OC(=O)C(COC)C12 (stereo not given)
inactive: Potency (CAOV3) | Potency (HeLa) | Potency (JEG-3) | Potency (OV90) | Potency (Tov112D)

COc1cc(N2CCOCC2)ccc1Nc1ncc(Cl)c(Nc2ccccc2NS(C)(=O)=O)n1
active: Potency (CAOV3) 3550 nM | Potency (CASKI) 8910 nM | Potency (HeLa) 3160 nM | Potency (PA-1) 2820 nM | Potency (Tov-21-G) 3160 nM

Cc1ccc(C(=O)N(CCCN)C(c2nc3cc(Cl)ccc3c(=O)n2Cc2ccccc2)C(C)C)cc1 (stereo not given)
active: Potency (CAOV3) 25100 nM | Potency (CASKI) 25100 nM
inactive: Potency (OV90)

Cc1ccc(NC(=O)Nc2cc(C(F)(F)F)ccc2F)cc1Nc1ccc2c(c1)NC(=O)/C2=C\c1ccc[nH]1
inactive: Potency (CASKI) | Potency (Es-2) | Potency (HeLa) | Potency (Hek293T) | Potency (JEG-3) | Potency (OV90) | Potency (PA-1) | Potency (Tov-21-G) | Potency (Tov112D) | activity change, negative = inhibition [1] -28%
active: Potency [1] 31300 nM

O=C(O)[C@@H]1C[C@H]2C[C@@H](CCc3nn[nH]n3)CC[C@H]2CN1
inactive: Potency (CASKI) | Potency (Es-2) | Potency (HeLa) | Potency (Hek293T) | Potency (JEG-3) | Potency (OV90) | Potency (PA-1) | Potency (Tov-21-G) | Potency (Tov112D)

CNC(=O)c1cc(Oc2ccc3nc(N[C@@H]4CCCC[C@H]4O)sc3c2)ccn1
inactive: Potency (CAOV3) | Potency (CASKI) | Potency (Hek293T)

CN[C@H](C(=O)N[C@H](C(=O)N(C)[C@H](/C=C(\C)C(=O)O)C(C)C)C(C)(C)C)C(C)(C)c1ccccc1
inactive: Potency (CAOV3) | Potency (SKOV3)

CC[C@]12C=CCN3CC[C@@]4(c5cc([C@@]6(C(=O)OC)C[C@H]7C[C@@H](C(C)(F)F)CN(Cc8c6[nH]c6ccccc86)C7)c(OC)cc5N(C)[C@H]4[C@@](O)(C(=O)OC)[C@@H]1OC(C)=O)[C@@H]32
active: Potency (Es-2) 1000 nM | Potency (HeLa) 631 nM | Potency (PA-1) 355 nM | Potency (Tov-21-G) 562 nM | Potency (Tov112D) 251 nM
inactive: Potency (CAOV3)

Cc1cc(Nc2ncc3cc(-c4c(Cl)cccc4Cl)c(=O)n(C)c3n2)ccc1F
active: Potency (CAOV3) 3160 nM | Potency (Es-2) 7940 nM | Potency (HeLa) 3550 nM | Potency (PA-1) 3980 nM | Potency (SKOV3) 3550 nM | Potency (Tov-21-G) 3980 nM | Potency (Tov112D) 3550 nM

COC(=O)N1CCC(n2ncc3c(N4CCOCC4)nc(-c4ccc(NC(=O)Nc5ccc(CO)cc5)cc4)nc32)CC1
active: Potency (CASKI) 1120 nM | Potency (Es-2) 1000 nM | Potency (HeLa) 2510 nM | Potency (Hek293T) 282 nM | Potency (JEG-3) 15800 nM | Potency (OV90) 794 nM | Potency (PA-1) 2510 nM | Potency (SKOV3) 282 nM

CCC(C)C(=O)OC1CC(O)C23C4OCC5(C(O)CC2C1(C)C(O)O4)C3C(=O)C(O)C1(C)C(O)(c2ccoc2)CC2OC251 (stereo not given)
inactive: Potency (CASKI) | Potency (JEG-3)
active: Potency (CAOV3) 3980 nM | Potency (Es-2) 8910 nM | Potency (OV90) 1260 nM | Potency (PA-1) 3160 nM | Potency (SKOV3) 3160 nM | Potency (Tov112D) 3550 nM

CC(C)c1nc(-c2ccc(NC(=O)Nc3cccc(C(F)(F)F)c3)c3ccccc23)c2c(N)nccn12
active: Potency (CAOV3) 22400 nM | Potency (Es-2) 12600 nM | Potency (HeLa) 31600 nM | Potency (Hek293T) 15800 nM | Potency (OV90) 1580 nM | Potency (PA-1) 12600 nM | Potency (SKOV3) 28200 nM
inactive: Potency (JEG-3)

Cc1cc(-c2cc(O)ccc2Cl)cc2nnc(Nc3ccc(OCCN4CCCC4)cc3)nc12
active: Potency (CAOV3) 11200 nM | Potency (SKOV3) 28200 nM

Cn1nnc(-c2ccc(-c3ccc(N4C[C@H](COP(=O)(O)O)OC4=O)cc3F)cn2)n1
inactive: Potency (CAOV3)
active: Potency (CASKI) 12600 nM | Potency (OV90) 20000 nM

C=C1C(OC(C)=O)CCC2(C)CC3(OC)OC(=O)C(C)=C3CC12 (stereo not given)
inactive: Potency (Es-2) | Potency (HeLa) | Potency (Hek293T) | Potency (PA-1) | Potency (Tov-21-G) | Potency (Tov112D)

Cc1cc(O)c(-c2ccc([C@@H](C)CN(C)C)cc2)c2c1[nH]c(=O)c1sccc12
inactive: activity change, negative = inhibition [1] -2.3%
active: Potency (CASKI) 251 nM | Potency (Es-2) 282 nM | Potency (HeLa) 447 nM | Potency (Hek293T) 158 nM | Potency (PA-1) 282 nM | Potency (Tov-21-G) 316 nM | Potency (Tov112D) 282 nM | Potency [1] 78.7 nM

CO[C@H]1/C=C/[C@@](C)(O)/C=C/C(=O)O[C@H](C)[C@@H](C)CC/C=C/1C
active: Potency (CASKI) 11200 nM | Potency (SKOV3) 12600 nM | Potency (Tov-21-G) 10000 nM

C#CC[C@H](c1nc2cc(Cl)ccc2c(=O)n1Nc1ccccc1)N(CCCN)C(=O)c1cccc(Cl)c1F
inactive: Potency (OV90)
active: Potency (Es-2) 7940 nM | Potency (HeLa) 3160 nM | Potency (Hek293T) 14100 nM | Potency (Tov112D) 355 nM

c1cc(Nc2cc(C3CC3)[nH]n2)nc(Nc2ccc3nc[nH]c3c2)n1
active: Potency (CASKI) 1780 nM | Potency (Es-2) 12600 nM | Potency (PA-1) 3980 nM | Potency (Tov112D) 1120 nM | Potency [1] 1400 nM
inactive: Potency (JEG-3) | activity change, negative = inhibition [1] 24.1%

COc1ccc(-c2ccc3c(N4CCOCC4)nc(N4CC(C)OC(C)C4)nc3n2)cc1CO (stereo not given)
active: Potency (CASKI) 1120 nM | Potency (Hek293T) 1580 nM | Potency (OV90) 2820 nM | Potency (PA-1) 2510 nM | Potency (SKOV3) 794 nM | Potency (Tov-21-G) 1260 nM
inactive: Potency (JEG-3)

COc1cc(OC)c(/C=C/S(=O)(=O)Cc2ccc(OC)c(NCC(=O)O)c2)c(OC)c1
active: Potency (Es-2) 316 nM | Potency (HeLa) 251 nM | Potency (JEG-3) 447 nM | Potency (PA-1) 224 nM | Potency (Tov112D) 316 nM

Cc1ccc(N)cc1O
inactive: Potency (Es-2) | Potency (HeLa) | Potency (Hek293T) | Potency (astro) | max response [2] 0.897% | outcome [3]

O=C(Nc1nc2ccccc2n1CCc1ccccc1)c1ccccc1
inactive: Potency (CASKI) | Potency (HeLa)
active: Potency (PA-1) 31600 nM

C=C(C)C(=O)O[C@H]1CC2=CC(C/C(C)=C\[C@H]3OC(=O)C(=C)[C@H]13)OC2=O (stereo not given in full)
inactive: Potency (CASKI) | Potency (HeLa) | Potency (JEG-3) | Potency (OV90) | Potency (SKOV3) | Potency (Tov112D)

CC[C@]1(O)CC2CN(CCc3c([nH]c4ccccc34)[C@@](C(=O)OC)(c3cc4c(cc3OC)N(C)[C@H]3[C@@](O)(C(=O)OC)[C@H](OC(C)=O)[C@]5(CC)C=CCN6CC[C@]43[C@@H]65)C2)C1 (stereo not given in full)
active: Potency (CASKI) 1120 nM | Potency (Es-2) 794 nM | Potency (HeLa) 708 nM | Potency (OV90) 3160 nM | Potency (PA-1) 282 nM | Potency (Tov-21-G) 316 nM | Potency (Tov112D) 282 nM

Nc1ccc(-c2cccc3c(=O)cc(N4CCOCC4)oc23)cc1
active: Potency (CASKI) 12600 nM | Potency (OV90) 11200 nM
inactive: Potency (JEG-3)
